A short description of assay [1]: qHTS assay to identify small molecule antagonists of the glucocorticoid receptor (GR) signaling pathway - cell viability counter screen (AID 720693). Note: nearly all actives have a fitted effect of over 55% in size. Note: potency is the fitted concentration of half-maximal effect. Background: qHTS replaces the single test concentration by a dilution series.
The nature of assay [2]: qHTS assay for identifying genotoxic compounds that show differential cytotoxicity against isogenic chicken DT40 cell lines with known DNA damage response pathways - wild type cell line (AID 743012). Note: nearly all actives have a fitted effect of over 60% in size. Note: potency is the fitted concentration of half-maximal effect. The essentials: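 Viability of DNA repair-proficient chicken DT40 cells was assessed by CellTiter-Glo luminescence following 40 h compound exposure at 37 C/5% CO2.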
The nature of assay [3]: qHTS assay for identifying genotoxic compounds that show differential cytotoxicity against isogenic chicken DT40 cell lines with known DNA damage response pathways - Rev3 mutant cell line (AID 743014). Note: nearly all actives have a fitted effect of over 55% in size. Note: potency is the fitted concentration of half-maximal effect.
Assay [4] in a line: qHTS assay for identifying genotoxic compounds that show differential cytotoxicity against isogenic chicken DT40 cell lines with known DNA damage response pathways - Rad54/Ku70 mutant cell line (AID 743015). Note: nearly all actives have a fitted effect of over 60% in size. Note: potency is the fitted concentration of half-maximal effect.
Assay [5] is described as follows: qHTS assay to identify small molecule antagonists of the androgen receptor (AR) signaling pathway using the MDA cell line - cell viability counter screen (AID 743041; note: nearly all actives have a fitted effect of over 45% in size; note: potency is the fitted concentration of half-maximal effect). The essentials: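 In this qHTS counter assay, fluorescence intensity after CellTiter-Fluor addition indicated viability of MDA-kb2 AR-luc cells given compounds and R1881 for 16 h at 37C.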
A short description of assay [6]: qHTS assay to identify small molecule antagonists of the thyroid receptor (TR) signaling pathway - cell viability counter screen (AID 743064). Note: nearly all actives have a fitted effect of over 50% in size. Note: potency is the fitted concentration of half-maximal effect. A digest of the protocol:
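Plate GH3.TRE-Luc cells; incubate 4 h at 37 °C; add compound, then T3 to 1 nM final; incubate 23.5 h; add CellTiter-Fluor; incubate 30 min at 37 °C, 5% CO2; read fluorescence.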

Assay [7] is described as follows: qHTS assay to identify small molecule antagonists of the thyroid receptor (TR) signaling pathway (AID 743065). Note: nearly all actives have a fitted effect of over 55% in size. Note: potency is the fitted concentration of half-maximal effect. A digest of the protocol:
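GH3.TRE-Luc rat pituitary cells carrying two TR response elements driving luciferase were plated for 4 h, given compound plus 1 nM T3 (final), and incubated 23.5 h at 37 C. ONE-Glo luminescence measured reporter inhibition; CellTiter-Fluor fluorescence tracked cytotoxicity.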

For assay [8], the system named is thyroid hormone receptor (rat, GH3 cells). Nature of the assay: qHTS assay to identify small molecule agonists of the thyroid receptor (TR) signaling pathway (AID 743066; calls by dose curve).
Assay [9] has as its target Estrogen receptor (Homo sapiens) (UniProt P03372). Nature of the assay: qHTS assay to identify small molecule antagonists of the estrogen receptor alpha (ER-alpha) signaling pathway (AID 743069; active = well fitted curve in the direction sought with a large enough effect in the signal ratio in the repeat runs, not every such curve was filed as active; inconclusive = weak or mixed curves, or effect the other way; inactive = no such curve, though single readings can be large or run the other way; the % refers to the signal ratio; note: potency is the fitted concentration of half-maximal effect). The essentials:
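A 17beta-estradiol challenge was applied right after compound transfer to ER-alpha-UAS-bla HEK293 cells previously kept in charcoal-stripped serum. Plates stood 18 hr at 37C and 5% CO2; fluorescence was read following 2 hr FRET substrate loading at room temperature.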

A short description of assay [10]: qHTS assay to identify small molecule antagonists of the estrogen receptor alpha (ER-alpha) signaling pathway - cell viability counter screen (AID 743074; calls by dose curve;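 note: HEK293 cells carrying ER-alpha-UAS-bla reporter stimulated with 17beta-estradiol; nearly all actives have a fitted effect of over 45% in size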; note: potency is the fitted concentration of half-maximal effect).
The target in assay [11] is Estrogen receptor (Homo sapiens) (UniProt P03372). Nature of the assay: qHTS assay to identify small molecule agonists of the estrogen receptor alpha (ER-alpha) signaling pathway (AID 743075; calls by dose curve;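 note: HEK293 GripTite cells with ER-alpha and UAS-driven beta-lactamase reporter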).
Sequence of Estrogen receptor (Homo sapiens) (P03372 whole entry, looked up): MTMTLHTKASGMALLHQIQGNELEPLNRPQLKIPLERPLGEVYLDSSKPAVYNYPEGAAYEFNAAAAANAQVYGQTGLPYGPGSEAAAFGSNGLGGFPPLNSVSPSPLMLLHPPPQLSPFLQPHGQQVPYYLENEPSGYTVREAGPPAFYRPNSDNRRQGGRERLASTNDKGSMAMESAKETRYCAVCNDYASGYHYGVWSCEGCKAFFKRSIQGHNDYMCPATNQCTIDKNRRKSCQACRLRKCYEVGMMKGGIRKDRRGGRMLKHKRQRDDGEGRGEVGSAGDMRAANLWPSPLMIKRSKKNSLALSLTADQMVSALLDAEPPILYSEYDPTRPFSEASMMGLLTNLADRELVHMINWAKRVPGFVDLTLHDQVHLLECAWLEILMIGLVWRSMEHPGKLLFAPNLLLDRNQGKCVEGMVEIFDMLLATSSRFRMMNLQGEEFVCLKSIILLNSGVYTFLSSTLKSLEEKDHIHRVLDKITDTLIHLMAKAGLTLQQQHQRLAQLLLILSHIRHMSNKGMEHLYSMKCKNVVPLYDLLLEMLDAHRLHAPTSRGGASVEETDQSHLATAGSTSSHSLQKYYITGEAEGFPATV
For assay [12] the target is unchanged. Nature of the assay: qHTS assay to identify small molecule agonists of the estrogen receptor alpha (ER-alpha) signaling pathway using the BG1 cell line (AID 743079). Note: nearly all actives have a fitted effect of over 20% in size. Note: potency is the fitted concentration of half-maximal effect.
Assay [13] in a line: qHTS assay to identify small molecule antagonists of the estrogen receptor alpha (ER-alpha) signaling pathway using the BG1 cell line (AID 743080; calls by dose curve; note: nearly all actives have a fitted effect of over 25% in size; note: potency is the fitted concentration of half-maximal effect). The essentials: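 Antagonist mode: compounds in DMSO were pinned onto BG1-Luc-4E2 cells alongside 17beta-estradiol agonist, incubated 21.5 h, and ERE-driven luciferase measured with ONE-Glo. Cytotoxicity was multiplexed using CellTiter-Fluor fluorescence.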

A short description of assay [14]: qHTS assay to identify small molecule antagonists of the estrogen receptor alpha (ER-alpha) signaling pathway using the BG1 cell line - cell viability counter screen (AID 743081).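 Note: compound given together with 17beta-estradiol as the ER stimulus; series mostly up to about 70 µM; nearly all actives have a fitted effect of over 45% in size.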
Assay [15] has as its target Aromatase (Homo sapiens) (UniProt P11511). Nature of the assay: qHTS assay to identify aromatase inhibitors (AID 743083). Note: nearly all actives have a fitted effect of over 55% in size. Note: potency is the fitted concentration of half-maximal effect.
Assay [16] concerns the target Androgen receptor (Homo sapiens) (UniProt P10275). Nature of the assay: qHTS assay to identify small molecule agonists of the androgen receptor (AR) signaling pathway using the MDA cell line (AID 743040; note: nearly all actives have a fitted effect of over 20% in size). A digest of the protocol:
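Cell-based luciferase reporter: MDA-kb2, MMTV promoter (AR + GR response elements). 16 h compound exposure at 37C; ONE-Glo, 30 min RT, luminescence.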

Assay [17] has the same target. Nature of the assay: qHTS assay to identify small molecule antagonists of the androgen receptor (AR) signaling pathway using the MDA cell line (AID 743042; note: nearly all actives have a fitted effect of over 55% in size; note: potency is the fitted concentration of half-maximal effect). A digest of the protocol: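 MDA-kb2 cells (human breast carcinoma, stably carrying an MMTV-luciferase reporter responsive to AR and GR) were plated at 3,000 cells/well and preincubated 5 hr at 37C, then given compound plus R1881 agonist for 16 h. ONE-Glo luminescence was read.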

Assay [18] is described as follows: qHTS assay to identify small molecule antagonists of the androgen receptor (AR) signaling pathway - cell viability counter screen (AID 743033; note: nearly all actives have a fitted effect of over 45% in size).
In assay [19] the target is Androgen receptor (Homo sapiens) (UniProt P10275). Nature of the assay: qHTS assay to identify small molecule antagonists of the androgen receptor (AR) signaling pathway (AID 743035; active = well fitted inhibition curve with a large enough effect in the signal ratio in the repeat runs, not every such curve was filed as active; inconclusive = weak or mixed curves, or effect the other way; inactive = no such curve, though single readings can be large or run the other way; the % refers to the signal ratio; note: potency is the fitted concentration of half-maximal effect). The essentials: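 Reporter HEK293 cells were exposed to compounds and R1881 overnight (16 h, 37C); beta-lactamase activity was then quantified by FRET fluorescence.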
Sequence of Androgen receptor (Homo sapiens) (P10275 whole entry, looked up): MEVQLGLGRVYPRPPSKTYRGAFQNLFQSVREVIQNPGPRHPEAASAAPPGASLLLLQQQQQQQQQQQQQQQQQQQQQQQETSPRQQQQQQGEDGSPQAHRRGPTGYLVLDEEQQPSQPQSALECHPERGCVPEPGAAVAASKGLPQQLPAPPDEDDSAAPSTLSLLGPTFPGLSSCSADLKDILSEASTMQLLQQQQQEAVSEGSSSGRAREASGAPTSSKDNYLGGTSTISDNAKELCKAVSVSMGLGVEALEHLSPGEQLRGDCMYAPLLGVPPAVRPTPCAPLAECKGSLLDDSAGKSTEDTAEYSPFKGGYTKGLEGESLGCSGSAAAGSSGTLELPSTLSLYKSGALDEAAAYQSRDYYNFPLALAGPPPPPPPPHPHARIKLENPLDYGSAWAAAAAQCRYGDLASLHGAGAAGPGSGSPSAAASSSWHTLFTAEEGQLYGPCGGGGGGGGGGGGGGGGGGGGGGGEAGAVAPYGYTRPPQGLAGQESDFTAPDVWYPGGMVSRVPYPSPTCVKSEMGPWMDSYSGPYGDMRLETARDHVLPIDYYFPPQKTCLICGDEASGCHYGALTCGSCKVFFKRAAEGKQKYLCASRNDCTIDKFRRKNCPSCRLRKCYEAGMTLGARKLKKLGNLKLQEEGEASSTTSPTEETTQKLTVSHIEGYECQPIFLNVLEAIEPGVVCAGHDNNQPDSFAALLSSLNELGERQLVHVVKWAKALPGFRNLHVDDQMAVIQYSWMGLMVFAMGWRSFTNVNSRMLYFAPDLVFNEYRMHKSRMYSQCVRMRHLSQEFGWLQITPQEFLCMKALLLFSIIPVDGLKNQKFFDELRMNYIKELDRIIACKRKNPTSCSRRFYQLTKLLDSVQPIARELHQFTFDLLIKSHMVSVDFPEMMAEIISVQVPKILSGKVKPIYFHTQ

Where “and” joins values, the source holds several entries; their conditions need not be identical. Equal values may be shown once. A structure can be active in one record and inactive in another. Calls of active or inactive are those of the source. Unless noted, calls come from the whole dose curve; as a rule, active = well fitted curve in the direction sought with a large enough effect in the repeat runs; inconclusive = weak or mixed curves; inactive = no such curve, though single readings can be large; an effect the other way counts as inactive or inconclusive. Positions of bridges follow the written chain, without caps; N, C: chain ends. Non-standard residues stand in square brackets, D forms with d. Residues, ends and D or L forms follow the SMILES beside them. *: point of attachment. X1 = CC[C@@H](C)[C@@H](N)C1=N[C@H](C(=O)*)CS1; d(aIle) = CC[C@H](C)[C@@H](N)C(=O)O; dOrn = NCCC[C@@H](N)C(=O)O

Sequence of Aromatase (Homo sapiens) (P11511 whole entry, looked up): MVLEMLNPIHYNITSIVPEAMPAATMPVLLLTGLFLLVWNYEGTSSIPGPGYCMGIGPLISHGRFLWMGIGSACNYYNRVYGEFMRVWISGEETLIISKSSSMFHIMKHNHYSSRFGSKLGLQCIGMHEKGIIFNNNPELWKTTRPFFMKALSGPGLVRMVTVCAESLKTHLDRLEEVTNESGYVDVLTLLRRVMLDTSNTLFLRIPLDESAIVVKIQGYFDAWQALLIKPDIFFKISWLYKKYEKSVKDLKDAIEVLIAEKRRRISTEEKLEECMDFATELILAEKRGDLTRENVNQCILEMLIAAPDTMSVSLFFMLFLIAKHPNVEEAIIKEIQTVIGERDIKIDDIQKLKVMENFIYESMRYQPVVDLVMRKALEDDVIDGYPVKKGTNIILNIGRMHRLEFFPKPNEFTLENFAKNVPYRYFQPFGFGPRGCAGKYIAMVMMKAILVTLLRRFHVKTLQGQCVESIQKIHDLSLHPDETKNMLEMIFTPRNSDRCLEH

With `CO[C@H]1C[C@H](O[C@H]2[C@H](C)[C@@H](O[C@@H]3O[C@H](C)C[C@H](N(C)C)[C@H]3O)[C@@H](C)C[C@]3(CO3)C(=O)[C@H](C)[C@@H](O)[C@@H](C)[C@@H](C)OC(=O)[C@@H]2C)O[C@@H](C)[C@@H]1O`, the Potency entry in [1], in assay [2], in [3], in [4], in assay [5] and in [6] was “inactive” each time. The Potency result in assay [7], in assay [8], in assay [9], in assay [10], in assay [11] and in assay [12] was “inactive” in each case. Moreover, the Potency entry in assay [13], in assay [14] and in assay [15] was “inactive” each time.

For `CC[C@@H](C)[C@@H](N)C1=N[C@H](C(=O)N[C@@H](CC(C)C)C(=O)N[C@@H](CCC(=O)O)C(=O)N[C@@H](C(=O)N[C@@H]2CCCCNC(=O)[C@@H](CC(N)=O)NC(=O)[C@@H](CC(=O)O)NC(=O)[C@@H](Cc3cnc[nH]3)NC(=O)[C@@H](Cc3ccccc3)NC(=O)[C@@H]([C@H](C)CC)NC(=O)[C@@H](CCCN)NC2=O)[C@@H](C)CC)CS1` (X1-LE[d(aIle)][dK][dOrn][dI][dF][dH][dD][dN]; lactam 4-C), the Potency entry in [1], in [2], in assay [3], in assay [4], in assay [5] and in assay [6] was “inactive” throughout. The Potency entry in assay [7], in assay [8], in assay [9], in assay [10], in assay [11] and in [13] was “inactive” throughout. Further, the Potency entry in assay [14] and in assay [15] was “inactive” each time. The Potency in [12] is 4.03 µM (active) and inactive.

In the case of `O=C(O)/C=C/C(O)c1ccc(Cl)cc1` (configuration not stated), the Potency result in assay [1], in [2], in assay [3], in [4], in assay [16] and in [5] was “inactive” in each case. Also, the Potency entry in [17], in assay [6], in assay [8], in assay [10], in assay [14] and in assay [15] was “inactive” in each case.

With `Nc1nc(/C(=C/CC(=O)O)C(=O)N[C@@H]2C(=O)N3C(C(=O)O)=CCS[C@H]23)cs1`, the Potency result in assay [1], in assay [2], in [3], in assay [4], in assay [5] and in [6] was “inactive” each time. Further, the Potency entry in [7], in [8], in assay [9], in assay [10], in assay [11] and in assay [12] was “inactive” each time. The Potency entry in assay [13], in assay [14] and in assay [15] was “inactive” in each case.

As to `CC/C(=C(/CC)c1ccc(OP(=O)(O)O)cc1)c1ccc(OP(=O)(O)O)cc1`, the Potency entry in assay [1], in assay [2], in assay [3], in assay [4], in [18] and in [5] was “inactive” throughout. Also, the Potency entry in assay [7], in [8], in assay [14] and in assay [15] was “inactive” each time.

As for `Cc1cc(F)ccc1-c1cc(N2CC[C@@H](O)[C@H]2CO)ncc1N(C)C(=O)C(C)(C)c1cc(C(F)(F)F)cc(C(F)(F)F)c1`, the Potency in assay [1] was 17.1 µM (active); in assay [2] it was 12 µM (active); in assay [3], 8.5 µM (active); in assay [4], 10.7 µM (active); in assay [19] it was 15.3 µM (active); in assay [17] it was 33.8 µM (active). The Potency was 10.7 µM (active) in assay [6], 9.54 µM (active) in assay [7], 43 µM (active) in [10] and 24 µM (active) in [15]. Moreover, the Potency result in [16] was “inactive”.

With `COC(=O)C[C@](O)(CCCC(C)(C)O)C(=O)O[C@@H]1C(OC)=CC23CCCN2CCc2cc4c(cc2[C@H]13)OCO4` (some centres not stated), the Potency in assay [1] was 1.2 µM (active) and 1.07 µM (active); in assay [2], 29.8 nM (active) and 23.7 nM (active); in assay [3], 21.1 nM (active) and 26.6 nM (active); in assay [4], 0.0237 µM (active); in assay [5], 53.1 nM (active); in [17] it was 0.0211 µM (active). For the same compound, the Potency in assay [7] is 0.0376 µM (active); in assay [9], 674 nM [inconclusive] (active) and 1.2 µM [inconclusive] (active); in [13] it was 168 nM (active); in [15], 29.8 nM (active) and 23.7 nM (active). Further, the Potency entry in [16], in [10], in assay [11] and in assay [14] was “inactive” in each case.

Values taken from PubChem BioAssay (Tox21).
